In PubChem BioAssay:
The source made the active and inactive calls. Unless noted, how the calls were made is not given here.

How the values were obtained:
[1] = test system: Wnt5a (protein binding on small-molecule microarray); experiment: small molecules binding Wnt5a protein – biophysical, small-molecule microarray, 635/667 nm fluorescence, primary screen (AID 1142); settings: 635 nm fluorescence, higher = more signal;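 further: fluorescence read at 667 nm with signal to noise per printed feature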
[2] = ATP-based viability of Huh7 replicon cells – cell-based, CellTiter-Glo luminescence, basal, 48 h, cytotoxicity control for HCV replication inhibitor project, primary screen (AID 1143); settings: higher = more signal, called active from +8 up or from −8 down;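 further: Huh7 hepatoma cells carrying a hepatitis C replication reporter with no stimulus; test concentration not given here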
[3] = Pseudomonas biofilm growth suppression – PAO1 strain, BacTiter-Glo luminescence, LB-PBS, primary screen (AID 1144); settings: P. aeruginosa PAO1 biofilm, 12 h, higher = more signal
[4] = basal CRE-LacZ reporter activity in PC12 – cell-based, unstimulated, primary screen (AID 1145); settings: no forskolin, luminescence, 4.5 h, higher = more signal, called active from +8 up or from −8 down
[5] = forskolin-driven CRE-LacZ activity in PC12 – cell-based, CRE-LacZ reporter, forskolin-stimulated, primary screen (AID 1146); settings: luminescence, 4.5 h, higher = more signal, called active from +8 up or from −8 down;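 further: PC12 cells with 6xCRE LacZ reporter stimulated by forskolin 10 µM; beta-galactosidase reporter signal reflecting CREB driven transcription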
[6] = molecular target: Streptavidin (Streptomyces avidinii) (UniProt P22629); experiment: compounds binding control protein streptavidin – biophysical, small-molecule microarray, 635/667 nm fluorescence, artefact control for SMM compound annotation, primary screen (AID 1147); settings: higher = more signal;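 further: signal reflects streptavidin binding to arrayed compounds as a control protein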
Chain of Streptavidin (Streptomyces avidinii) (P22629 whole entry, looked up): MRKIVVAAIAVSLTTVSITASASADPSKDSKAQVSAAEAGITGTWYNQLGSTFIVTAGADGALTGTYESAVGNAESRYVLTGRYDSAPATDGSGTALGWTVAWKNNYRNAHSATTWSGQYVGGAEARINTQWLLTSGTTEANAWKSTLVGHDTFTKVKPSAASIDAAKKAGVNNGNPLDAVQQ

[7] = probe aInhba binding on compound microarray – biochemical, small-molecule microarray, 635/667 nm fluorescence, primary screen (AID 1148); settings: higher = more signal;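 further: score merges 667nm spot fluorescence with signal-to-noise for antibody binding to printed compounds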
[8] = molecular target: Torsin-1A (Homo sapiens) (UniProt O14656); experiment: TOR1A wild-type binding on microarray – cell lysate, small-molecule microarray, lysate, 635/667 nm, primary screen (AID 1149); settings: COS7 hTOR1A-WT lysate, 635 nm fluorescence, higher = more signal
Chain of Torsin-1A (Homo sapiens) (O14656 whole entry, looked up): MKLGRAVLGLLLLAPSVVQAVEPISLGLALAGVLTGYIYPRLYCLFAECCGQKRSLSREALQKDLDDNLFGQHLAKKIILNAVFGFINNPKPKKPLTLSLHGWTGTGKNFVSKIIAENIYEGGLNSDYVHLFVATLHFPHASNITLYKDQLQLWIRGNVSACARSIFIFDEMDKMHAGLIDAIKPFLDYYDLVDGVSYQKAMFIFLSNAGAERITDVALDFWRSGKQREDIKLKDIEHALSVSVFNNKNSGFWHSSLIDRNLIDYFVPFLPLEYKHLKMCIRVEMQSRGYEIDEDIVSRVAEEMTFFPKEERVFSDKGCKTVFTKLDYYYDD

[9] = molecular target: Torsin-1A (Homo sapiens) (UniProt O14656); experiment: torsin A mutant lysate binding on microarrays – cell lysate, small-molecule microarray, COS7 lysate, 635/667 nm fluorescence, primary screen (AID 1150); settings: COS7 hTOR1A mutant lysate, 635 nm fluorescence, higher = more signal;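 further: score pools 667 nm emission and signal to noise measuring lysate protein binding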
[10] = test system: Sonic hedgehog protein (Shh); experiment: Sonic hedgehog microarray binding compounds – biochemical, small-molecule microarray, 635/667 nm fluorescence, primary screen (AID 1151); settings: 635 nm fluorescence, higher = more signal;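 further: Shh protein binding to compounds spotted on small-molecule microarray slides; score combines spot fluorescence intensity with signal-to-noise across triplicate slides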
[11] = optical density shifts of acrAB sulA E. coli – strain DRC41, OD650, 48 h, E. coli filamentation inducer project, primary screen (AID 1152); settings: higher = more signal, called active from +8 up or from −8 down;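 further: E. coli MC1000 strain DRC41 lacking acrAB efflux pump and sulA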
[12] = probe aLefty1 binding on compound microarray – biochemical, small-molecule microarray, 635/667 nm fluorescence, primary screen (AID 1153); settings: higher = more signal;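 further: score merges spot fluorescence with signal-to-noise ratio from the scanned slide images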
[13] = plasmodial surface anion channel blockers, osmotic lysis – cell-based, P. falciparum Indochina, OD700, 1 h, primary screen (AID 1154); settings: P. falciparum Indochina infected RBC osmotic lysis, higher = more signal, called active from +8 up or from −8 down
[14] = plasmodial surface anion channel blockers, osmotic lysis – cell-based, P. falciparum Indochina, OD700, 2 h, primary screen (AID 1155);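 further: lysis reports solute entry through the parasite surface anion channel PSAC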; settings: P. falciparum Indochina infected erythrocytes, higher = more signal, called active from +8 up or from −8 down
[15] = changes in parasitized red cell lysis, either direction – P. falciparum Indochina, OD700, 3 h, PSAC antagonist project, primary screen (AID 1156); settings: P. falciparum-infected erythrocytes, osmotic lysis, higher = more signal, called active from +8 up or from −8 down
[16] = plasmodial surface anion channel blockers, osmotic lysis – cell-based, P. falciparum Indochina, OD700, 18 h, primary screen (AID 1157); settings: P. falciparum Indochina infected erythrocytes, osmotic lysis OD700, 18 h; higher = more signal, called active from +8 up or from −8 down
[17] = S6 kinase pathway phospho-S6 level changes – cell-based, A549, cytoblot, luminescence, serum-stimulated, primary screen (AID 1158); settings: 5 h, higher = more signal;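 further: serum-stimulated A549 lung adenocarcinoma cells; signal is phosphorylated S6 detected by cytoblot immunostaining with HRP secondary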
[18] = molecular target: NADPH oxidase 2 (Homo sapiens) (UniProt P04839); experiment: compounds shifting NOX2 Amplex Red fluorescence – cell-based, HEK293-NOX2, PMA-stimulated, NOX inhibitor project, primary screen (AID 1159); settings: 45 min, higher = more signal, called active from +8 up or from −8 down; further: test concentration not given here
Chain of NADPH oxidase 2 (Homo sapiens) (P04839 whole entry, looked up): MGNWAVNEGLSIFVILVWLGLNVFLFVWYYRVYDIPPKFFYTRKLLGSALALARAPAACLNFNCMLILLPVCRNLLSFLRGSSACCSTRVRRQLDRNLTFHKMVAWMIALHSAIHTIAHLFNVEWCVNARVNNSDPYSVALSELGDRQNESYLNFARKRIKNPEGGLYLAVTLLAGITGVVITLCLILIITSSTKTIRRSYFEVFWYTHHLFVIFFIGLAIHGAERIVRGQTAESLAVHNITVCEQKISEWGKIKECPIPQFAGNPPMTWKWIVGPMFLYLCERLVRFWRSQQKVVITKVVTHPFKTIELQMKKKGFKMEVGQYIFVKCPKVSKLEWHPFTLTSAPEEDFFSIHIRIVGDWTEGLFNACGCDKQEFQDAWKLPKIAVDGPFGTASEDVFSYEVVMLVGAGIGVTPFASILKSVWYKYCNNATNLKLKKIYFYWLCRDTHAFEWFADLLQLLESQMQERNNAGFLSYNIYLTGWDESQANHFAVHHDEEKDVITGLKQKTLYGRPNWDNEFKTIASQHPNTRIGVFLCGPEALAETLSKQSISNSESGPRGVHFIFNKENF

[19] = molecular target: NADPH oxidase 4 (Homo sapiens) (UniProt Q9NPH5); experiment: compounds shifting NOX4 Amplex Red fluorescence – cell-based, HEK293-NOX4, tetracycline-induced, NOX inhibitor project, primary screen (AID 1160); settings: HEK293-NOX4, Amplex Red H2O2 fluorescence, 45 min; higher = more signal, called active from +8 up or from −8 down
Chain of NADPH oxidase 4 (Homo sapiens) (Q9NPH5 whole entry, looked up): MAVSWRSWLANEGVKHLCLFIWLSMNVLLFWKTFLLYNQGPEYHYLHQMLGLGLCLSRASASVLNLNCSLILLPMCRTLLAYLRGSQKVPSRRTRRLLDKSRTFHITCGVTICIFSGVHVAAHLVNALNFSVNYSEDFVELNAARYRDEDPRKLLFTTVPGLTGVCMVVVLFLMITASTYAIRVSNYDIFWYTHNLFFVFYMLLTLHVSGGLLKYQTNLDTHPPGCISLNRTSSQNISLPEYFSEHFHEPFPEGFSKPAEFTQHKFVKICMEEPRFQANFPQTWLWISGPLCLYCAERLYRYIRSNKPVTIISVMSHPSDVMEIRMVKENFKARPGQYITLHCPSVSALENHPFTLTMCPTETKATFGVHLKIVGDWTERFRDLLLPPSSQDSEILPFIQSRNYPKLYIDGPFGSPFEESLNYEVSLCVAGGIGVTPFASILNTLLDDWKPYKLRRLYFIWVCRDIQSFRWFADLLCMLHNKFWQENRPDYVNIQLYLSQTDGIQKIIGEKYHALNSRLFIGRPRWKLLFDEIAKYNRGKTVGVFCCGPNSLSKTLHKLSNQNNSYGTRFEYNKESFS

[20] = molecular target: NADPH oxidase 5 (Homo sapiens) (UniProt Q96PH1); experiment: compounds shifting NOX5 Amplex Red fluorescence – cell-based, HEK293-NOX5, NOX inhibitor project, primary screen (AID 1161); settings: HEK293-NOX5, ionomycin, 45 min, higher = more signal
Chain of NADPH oxidase 5 (Homo sapiens) (Q96PH1 whole entry, looked up): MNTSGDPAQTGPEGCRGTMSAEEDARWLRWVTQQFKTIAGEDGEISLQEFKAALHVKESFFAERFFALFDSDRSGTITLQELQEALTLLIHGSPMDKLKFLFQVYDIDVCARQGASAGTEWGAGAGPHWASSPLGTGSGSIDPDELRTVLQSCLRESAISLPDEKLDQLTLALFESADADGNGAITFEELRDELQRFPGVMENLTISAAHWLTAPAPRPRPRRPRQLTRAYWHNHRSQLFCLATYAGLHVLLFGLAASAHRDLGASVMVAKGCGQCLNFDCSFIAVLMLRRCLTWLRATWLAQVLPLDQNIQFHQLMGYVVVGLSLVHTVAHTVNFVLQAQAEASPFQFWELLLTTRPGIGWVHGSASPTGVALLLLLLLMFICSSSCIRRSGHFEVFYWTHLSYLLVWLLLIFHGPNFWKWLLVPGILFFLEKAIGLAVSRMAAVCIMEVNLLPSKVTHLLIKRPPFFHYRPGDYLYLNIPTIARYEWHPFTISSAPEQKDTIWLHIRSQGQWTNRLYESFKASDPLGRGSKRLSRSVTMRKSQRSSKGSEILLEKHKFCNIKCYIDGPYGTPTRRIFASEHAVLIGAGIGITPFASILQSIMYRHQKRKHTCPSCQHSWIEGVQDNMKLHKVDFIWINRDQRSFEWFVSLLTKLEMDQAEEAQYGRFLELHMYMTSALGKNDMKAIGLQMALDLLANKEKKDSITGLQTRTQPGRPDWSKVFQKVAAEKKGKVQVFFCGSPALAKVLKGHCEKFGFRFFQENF

Structure (SMILES)	composite z-score [1]	z-score [2]	z-score [3]	z-score [4]	z-score [5]	composite z-score [6]	composite z-score [7]	composite z-score [8]	composite z-score [9]	composite z-score [10]	z-score [11]	composite z-score [12]	z-score [13]	z-score [14]	z-score [15]	z-score [16]	z-score [17]	z-score [18]	z-score [19]	z-score [20]
COCCCNC(=O)[C@@]1(CCC(=O)OC(C)(C)C)COC(c2ccc(OCCCO)cc2)=N1	0.23	-1.7 (inactive)	-0.126 (inactive)	0.195 (inactive)	0.706 (inactive)	0.905	0.204	0.589	1.4	-0.98	0.42 (inactive)	0.205	23.6 (active)	4.91 (inactive)	0.873 (inactive)	0.766 (inactive)	-0.169	-2.51 (inactive)	0.195 (inactive)	-0.0784
CC(C)(C)N1CC=CC23O[C@@H]4C=CCOC(=O)[C@@H]4[C@H]2C(=O)N(CCO)[C@@H]3C1=O (stereo not given in full)	-0.887	0.262 (inactive)	1.7 (inactive)	0.744 (inactive)	1.07 (inactive)	-1.61	-0.32	-2.49	-1.07	-0.863	-0.476 (inactive)	-0.0967	0.55 (inactive)	0.184 (inactive)	0.0221 (inactive)	0.526 (inactive)	-0.694	1.09 (inactive)	1.32 (inactive)	1.59
COc1ccc(C(=O)Nc2cccc(CN3C(=O)[C@@]4(O[C@@H](CC(=O)N5CCC[C@H]5CO)[C@H]([Si](C)(C)c5ccc(OC)cc5)[C@H]4C)c4ccccc43)c2)cc1	0.107	-4.18 (inactive)	-0.601 (inactive)	1.69 (inactive)	-1.55 (inactive)	0.621	-0.0454	0.313	1.15	1.26	-0.184 (inactive)	-0.06	4.51 (inactive)	1.32 (inactive)	0.691 (inactive)	0.696 (inactive)	1.31	1.24 (inactive)	0.982 (inactive)	4.72
COc1cc(OC)c(C(O)C2C=CC3C(=O)N(c4ccccc4)C(=O)C3N2Nc2ccc(C(C)C)cc2)cc1Br (stereo not given)	0.386	-0.942 (inactive)	-1.49 (inactive)	1.78 (inactive)	-0.567 (inactive)	1.71	0.136	0.255	0.345	0.415	0.857 (inactive)	-0.0889	2.94 (inactive)	1.93 (inactive)	-0.255 (inactive)	1.49 (inactive)	-1.06	0.0256 (inactive)	-3.73 (inactive)	-2.24
CCOC(=O)C[C@H]1[C@H](OC(=O)Cc2ccc3c(c2)OCO3)[C@@H](NC(=O)c2ccc3ccccc3n2)c2cc(OCCCO)ccc2N1C(=O)Cc1ccc(OC)cc1	0.0586	-1.01 (inactive)	-0.885 (inactive)	3.29 (inactive)	0.637 (inactive)	0.417	-0.101	0.509	0.744	0.902	2.14 (inactive)	-0.0573	21.8 (active)	5.31 (inactive)	-0.997 (inactive)	0.0217 (inactive)	2.03	-1.47 (inactive)	0.824 (inactive)	0.159
